Screens: PubChem, several laboratories
Shown are actives, neighbours in structure and some others; about 21% of the full set was active somewhere.
CYP2C9 act = increases human cytochrome P450 2C9 activity | P11712 | recombinant CYP2C9, luciferin-H conversion, luminescence; stronger effect = higher value; factor 1 = untreated enzyme, 0 = blocked | activation factor at 5 µM | hit rate 1.4% among 96,000 | AID 1024;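 active means activation factor of 2 or more for CYP2C9 at a 5 µM dose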;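 further: 0 = sulfaphenazole-blocked wells and 1 = vehicle-only wells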
Target sequence (P11712 whole entry, looked up): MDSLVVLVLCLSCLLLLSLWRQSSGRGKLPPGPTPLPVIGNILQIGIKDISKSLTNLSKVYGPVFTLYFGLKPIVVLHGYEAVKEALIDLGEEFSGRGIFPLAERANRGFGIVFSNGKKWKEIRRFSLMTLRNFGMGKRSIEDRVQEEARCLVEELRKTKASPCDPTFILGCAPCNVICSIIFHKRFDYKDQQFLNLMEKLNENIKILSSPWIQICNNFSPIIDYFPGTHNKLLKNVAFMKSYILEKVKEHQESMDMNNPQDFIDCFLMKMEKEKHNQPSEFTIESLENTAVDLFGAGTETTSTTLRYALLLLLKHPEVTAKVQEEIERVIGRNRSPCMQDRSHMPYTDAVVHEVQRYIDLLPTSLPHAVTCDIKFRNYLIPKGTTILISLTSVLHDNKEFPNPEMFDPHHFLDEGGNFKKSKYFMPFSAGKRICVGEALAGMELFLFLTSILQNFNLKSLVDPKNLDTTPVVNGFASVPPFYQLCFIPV
MRP-1 activ = activators of MRP-1; H69AR cells + doxorubicin, viability rescue, CellTiter-Glo; hit rate 0.61% among 140,000; viability increase, % at 10 µM; AID 799;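 active means viability gain under doxorubicin at or above a set limit, the compound median plus 3 SD, cut at about 4.7% in these data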;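 further: MRP-1 overexpressing cells given doxorubicin 25 µM after compound pretreatment; 18-22 h compound pretreatment then 72 h with doxorubicin before readout; 0% = doxorubicin-only wells and 100% = vehicle-treated cells without doxorubicin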
CYP2C19 inhib = human CYP2C19 inhibition. inhibition, % at 5 µM. CYP2C19 Supersomes, luciferin-H EGE luminescence, 30 min. P33261. AID 778. hit rate 21% among 96,000;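 active means CYP2C19 inhibition above a set limit at 5 µM in the primary screen, cut at about 50% in these data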;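 further: plate controls were negative control wells for no effect and 2.5 mM tranylcypromine positive control for full effect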
CYP2C9 inh = human CYP2C9 inhibition; AID 777; hit rate 20% among 96,000; CYP2C9 Supersomes, luciferin-H conversion, luminescence; P11712; inhibition, % at 5 µM;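 active means blocking of liver enzyme CYP2C9 beyond about 50% at 5 µM, limit read from the data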
MRP reversal = MRP-mediated drug resistance reversal. H69AR cells + 2 uM doxorubicin, CellTiter-Glo, 72 h. differential viability (reversal), % at 10 µM. hit rate 0.04% among 85,000. AID 602;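 active means viability drop by adding the cancer drug above about 55%, with treated viability meeting a 40% cutoff, limit read from the data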;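 further: viability without doxorubicin minus viability with 2 µM doxorubicin for each compound; larger differential means the compound sensitizes cells more to doxorubicin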
CYP2C19 act = cytochrome P450 2C19 (human) activation; P33261; recombinant CYP2C19, luciferin-H EGE luminescence; stronger effect = higher value; 0 = fully inhibited enzyme, 1 = untreated enzyme; activation factor at 5 µM; 96,000 tested, under 10 active; AID 1025;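 active means activation factor of at least 2 at 5 µM in the primary screen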;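 further: 0 = wells with 2.5 mM tranylcypromine and 1 = vehicle-only wells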
* = called active by the depositor; x = no result given.

SMILES | CYP2C9 act | MRP-1 activ | CYP2C19 inhib | CYP2C9 inh | MRP reversal | CYP2C19 act
COCc1cc(=O)n2[nH]c(C)nc2n1 | 1.1 | 0 | 0 | -10 | 2 | 1
Cc1c(-c2ccccc2)oc2c(C(=O)OCC(=O)Nc3ccc(C(N)=O)cc3)cccc2c1=O | x | -2 | x | x | x | x
Cc1cc(C)c(C#N)c(SCc2nnc(-c3ccccc3)o2)n1 | x | 1 | x | x | x | x
CN(C)CC(=O)Nc1cc(C(F)(F)F)ccc1Cl | 2.2* | 0 | 8 | -124 | 1 | 0.9
COCCn1c(-c2ccccc2)cnc1SCC(=O)Nc1cccc2ccccc12 | x | -3 | x | x | x | x
CCCCCn1c(N2CCC(C(N)=O)CC2)nc2c1c(=O)[nH]c(=O)n2C | 0.7 | 0 | -8 | 32 | 4 | 1.1
Cc1ccc(S(=O)(=O)N(CC(=O)O)Cc2ccccc2F)cc1 | 0.5 | 0 | -2 | 51* | 5 | 1
NC(=O)c1ccc[n+](Cc2cccc3ccccc23)c1 | x | -1 | x | x | x | x
COc1ccc(CCNC(=O)c2nc3ncccn3n2)cc1OC | 0.9 | -1 | 5 | 10 | 18 | 1
Cc1ccccc1NC(=S)NN1CCN(C)CC1 | 0.9 | -2 | -1 | 6 | 1 | 1
O=C(CCNS(=O)(=O)c1cccc2nonc12)NCCc1ccc(Cl)cc1 | 1.9 | 3 | 74* | -92 | -2 | 0.3
O=C(COc1ccc(Cl)cc1)NCc1nnc(SCC(=O)Nc2ccccc2)o1 | 2* | 0 | 17 | -96 | -2 | 0.8
O=C(Nc1ccc(Br)cn1)C1CCCN1S(=O)(=O)c1ccccc1 (stereo unspecified) | 0.2 | -3 | 52* | 77* | 4 | 0.5
CC(=O)c1sc(NC(=O)c2ccc(Cn3cc(Br)cn3)o2)nc1C | 0.2 | 1 | 47 | 78* | 5 | 0.5
O=C(NC1CCCc2ccccc21)c1cncc(Br)c1 (stereo unspecified) | 0.9 | -4 | 18 | 11 | 1 | 0.8
C=CCN1C(=Nc2cccnc2)SCC1(O)c1ccc(C)cc1 (stereo unspecified) | 0.2 | -4 | 95* | 78* | -22 | 0
CCSc1nc2ccc(N3C(=O)C4C5C=CC(C5)C4C3=O)cc2s1 (stereo unspecified) | x | -2 | x | x | x | x
Cn1c(-c2ccccc2)cnc1SCc1nc2ccccc2c(=O)[nH]1 | 0.8 | -1 | 100* | 21 | 4 | 0
CCN(CC)CCCNc1oc(-c2cccc(Cl)c2)nc1C#N | 0.9 | -5 | 10 | 11 | 7 | 0.9
FC(F)(F)c1nc2ccccc2nc1N/N=C/c1c(Cl)cccc1Cl | 0.8 | -1 | 44 | 22 | x | 0.6
CC1(C)CC(=O)c2cc(OCC(=O)NCCCN3CCN(c4ccc(F)cc4)CC3)ccc2O1 | 0.9 | -3 | 8 | 14 | -1 | 0.9
Cc1ccc(Sc2ccc([N+](=O)[O-])cc2[N+](=O)[O-])nc1 | x | -5 | x | x | x | x
COc1ccc(-n2nnnc2SCC(=O)Nc2cccc(C)n2)cc1OC | 0.4 | 0 | 26 | 58* | 10 | 0.7
CC(=O)Nc1ccc(C(=O)CSc2nnc(C)o2)cc1 | 1 | -2 | 2 | 3 | 13 | 1
C=CCOc1ccccc1/C=N/O | 1 | -1 | 6 | -4 | 5 | 0.9
SMILES | CYP2C9 act | MRP-1 activ | CYP2C19 inhib | CYP2C9 inh | MRP reversal | CYP2C19 act
CCOc1ccc2nc(NC(=O)CSc3ccc(Cl)cc3)sc2c1 | 0.4 | -3 | 6 | 63* | -11 | 0.9
CCn1cc(C(C)NC(=O)COc2ccc(Cl)cc2C)c(C)n1 (stereo unspecified) | 0.2 | 1 | 62* | 82* | 27 | 0.4
CC(NS(=O)(=O)c1ccccc1)C(=O)NCc1ccco1 (stereo unspecified) | 1 | -3 | 44 | 3 | -35 | 0.6
CC1(C)C(=O)Nc2ccccc2N1C(=O)COC(=O)C1CCCCC1 | 0.4 | 0 | 62* | 61* | -9 | 0.4
Oc1c(N=Nc2ccccn2)ccc2ccccc12 | 0.6 | -2 | 31 | 43 | x | 0.7
Clc1cc(Br)ccc1OCCOCCN1CCOCC1 | 1 | 0 | 81* | -2 | 15 | 0.2
COC(=O)c1nnn(CC(=O)NC(=O)Nc2cccc(C)c2C)c1C(=O)OC | x | -1 | x | x | x | x
Cc1nn(Cc2cccc(F)c2)c(C)c1NC(=O)c1c([N+](=O)[O-])c(C)nn1C | 0.4 | -1 | 76* | 62* | x | 0.2
CCOC(=O)C1CCCN(C(=O)c2cc(-c3ccccc3)on2)C1 (stereo unspecified) | 2.5* | -2 | 17 | -155 | 18 | 0.8
COc1cccc(N2CCN(C(=O)CN(c3ccc(C)cc3)S(=O)(=O)c3c(C)n[nH]c3C)CC2)c1 | 0.2 | -1 | 58* | 81* | -2 | 0.4
COc1nc(N/N=C/c2ccc(C)cc2)nc(N2CCCCC2)n1 | x | 2 | x | x | x | x
Cc1ccc(C(=O)Nc2ccc3c(c2)OCCO3)o1 | 0.8 | 1 | 46 | 25 | -7 | 0.5
CCCCOc1ccc(-c2nnn(CC(=O)Nc3ncc(CC(=O)OCC)s3)n2)cc1 | 0.2 | -1 | 21 | 76* | x | 0.8
O=C(/C=C/c1ccccc1)NC(NC(=S)Nc1ccc(Cl)cc1)C(Cl)(Cl)Cl (stereo unspecified) | 0.3 | -5 | 3 | 70* | x | 1
CC(C)n1c(=S)[nH]c2ccccc21 | 3* | -2 | 29 | -202 | x | 0.7
CCN(CCNC(=O)Cn1cc2c(n1)CCCC2)c1ccccc1 | 0.3 | 0 | 72* | 69* | -3 | 0.3
COCCNc1nc2ccccc2nc1NS(=O)(=O)c1ccc(C)cc1C | 0 | -1 | 24 | 98* | 9 | 0.8
CC(C)(C)OC(=O)CN1C(=O)C(Sc2n[nH]c(-c3ccccc3)n2)CCc2ccccc21 (stereo unspecified) | 0.4 | 2 | 69* | 55* | x | 0.3
CCOc1ccc(NC(=O)CSCc2cnn(-c3ccccc3)c2-n2cccc2)cc1 | 0.1 | -1 | 98* | 94* | -5 | 0
CC(=O)Nc1c2c(nn1-c1ccc(C)cc1C)CSC2 | 1 | -1 | 12 | -3 | 3 | 0.9
CCOC(=O)c1sc(NS(=O)(=O)c2ccccc2Cl)nc1C | 0 | -3 | 52* | 96* | -11 | 0.5
COc1ccc(NC(=S)NNC(=O)Cn2nc(C(F)F)cc2C(F)F)cc1 | x | -1 | x | x | x | x
COc1ccc(/C=C/C(=O)NCCn2c(C)cc3ccccc32)cc1OC | x | 1 | x | x | x | x
Cc1nnc(SCC(=O)NCc2ccco2)n1-c1ccccc1 | 1.1 | -1 | -16 | -14 | 1 | 1.2
COc1ccc(S(=O)(=O)N2CCC(n3cnc4cc(C(F)(F)F)ccc43)CC2)cc1 | 0.5 | -3 | 74* | 47 | -4 | 0.3
O=C(CCn1c(=O)c2sccc2n(CC(=O)NCc2ccco2)c1=O)NCc1ccccc1 | 0.4 | -4 | 21 | 61* | -7 | 0.8
CCOC(=O)Cc1csc(NC(=O)COc2ccccc2OC)n1 | 0.7 | 0 | 22 | 26 | x | 0.8
O=C(O)C1CCCCC1C(=O)NCCCn1ccnc1 (stereo unspecified) | 0.9 | 0 | 16 | 14 | -14 | 0.8
